Common to all, as to test: log2 ratio of Biotin-Ahx-Ub-VS probe labelling (fragment/DMSO); higher = less target engagement (more negative = stronger competition), active = hit call of the paper (q ≤ 0.05, log2 ratio ≤ -1)
Common to all, as to details: compound concentration: 200 uM; treatment time: 3 h

For experiment [1], the target named is T1, ALG13 (UniProt Q9NP73).
T1 sequence (whole entry): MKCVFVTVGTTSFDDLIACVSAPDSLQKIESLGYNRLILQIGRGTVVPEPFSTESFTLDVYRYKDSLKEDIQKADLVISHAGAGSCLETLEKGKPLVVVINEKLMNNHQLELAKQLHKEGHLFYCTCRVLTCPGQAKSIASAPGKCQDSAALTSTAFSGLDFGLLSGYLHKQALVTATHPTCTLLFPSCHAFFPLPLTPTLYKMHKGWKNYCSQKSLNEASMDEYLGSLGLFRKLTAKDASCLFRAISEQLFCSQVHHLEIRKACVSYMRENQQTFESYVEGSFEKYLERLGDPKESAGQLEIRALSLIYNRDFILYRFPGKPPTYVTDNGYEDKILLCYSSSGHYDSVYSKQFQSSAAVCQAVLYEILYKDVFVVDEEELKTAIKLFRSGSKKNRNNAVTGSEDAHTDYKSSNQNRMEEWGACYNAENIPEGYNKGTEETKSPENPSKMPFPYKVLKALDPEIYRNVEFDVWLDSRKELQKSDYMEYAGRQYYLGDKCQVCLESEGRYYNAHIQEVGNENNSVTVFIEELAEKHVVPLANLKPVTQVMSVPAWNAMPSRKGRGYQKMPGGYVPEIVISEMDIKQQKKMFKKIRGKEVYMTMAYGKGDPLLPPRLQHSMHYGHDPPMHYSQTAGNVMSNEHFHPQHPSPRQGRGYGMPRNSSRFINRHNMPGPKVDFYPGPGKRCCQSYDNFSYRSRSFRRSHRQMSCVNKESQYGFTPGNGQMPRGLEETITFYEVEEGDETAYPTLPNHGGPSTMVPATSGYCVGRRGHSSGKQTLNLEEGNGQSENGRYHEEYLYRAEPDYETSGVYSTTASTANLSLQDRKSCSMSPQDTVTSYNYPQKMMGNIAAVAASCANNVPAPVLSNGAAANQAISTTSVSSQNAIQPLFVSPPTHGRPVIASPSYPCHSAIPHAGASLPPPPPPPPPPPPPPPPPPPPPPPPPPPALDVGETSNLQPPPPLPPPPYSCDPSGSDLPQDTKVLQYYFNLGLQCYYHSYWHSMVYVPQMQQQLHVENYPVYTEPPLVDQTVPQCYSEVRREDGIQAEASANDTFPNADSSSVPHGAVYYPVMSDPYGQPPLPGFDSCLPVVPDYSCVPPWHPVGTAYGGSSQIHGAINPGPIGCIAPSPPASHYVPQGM
Put shortly: (§1)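 Average log2 ratios of fragment over vehicle were obtained by unpaired t-test from global-median-normalised Spectronaut label-free quantities. Proteins with ≥2 unique peptides were included. HEK293T lysate (495 µg per sample) was treated in triplicate with fragment at 200 µM or vehicle for 3 h, then with Biotin-Ahx-Ub-VS at 0.5 µM final for 1 h, and labelled DUBs were NeutrAvidin-enriched and run by diaPASEF LC-MS/MS.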

Experiment [2] concerns the target ATXN3 (UniProt P54252). The method, boiled down:
as §1

Experiment [3] concerns the target T2, BAP1 (UniProt Q92560).
T2 sequence (whole entry): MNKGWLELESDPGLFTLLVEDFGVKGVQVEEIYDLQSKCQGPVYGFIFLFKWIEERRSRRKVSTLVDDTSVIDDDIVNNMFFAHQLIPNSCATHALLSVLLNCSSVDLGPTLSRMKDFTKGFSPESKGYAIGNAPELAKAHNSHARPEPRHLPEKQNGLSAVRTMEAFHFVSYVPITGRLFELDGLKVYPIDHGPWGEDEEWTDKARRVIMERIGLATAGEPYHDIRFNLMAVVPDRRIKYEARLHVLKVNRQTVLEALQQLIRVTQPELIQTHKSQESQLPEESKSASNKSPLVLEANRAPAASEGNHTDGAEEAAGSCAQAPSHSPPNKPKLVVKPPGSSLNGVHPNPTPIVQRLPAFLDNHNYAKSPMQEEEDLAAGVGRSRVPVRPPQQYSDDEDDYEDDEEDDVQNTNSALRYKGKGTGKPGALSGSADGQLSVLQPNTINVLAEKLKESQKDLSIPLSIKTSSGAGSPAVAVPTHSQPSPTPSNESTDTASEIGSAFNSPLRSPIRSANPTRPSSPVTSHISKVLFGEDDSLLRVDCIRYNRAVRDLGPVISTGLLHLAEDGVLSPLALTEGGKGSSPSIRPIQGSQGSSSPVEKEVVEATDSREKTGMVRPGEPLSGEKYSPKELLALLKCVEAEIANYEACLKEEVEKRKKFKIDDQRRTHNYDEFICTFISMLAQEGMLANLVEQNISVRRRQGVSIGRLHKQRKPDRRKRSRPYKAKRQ
The method, boiled down: as §1

For experiment [4], the target named is EIF3F (UniProt O00303). Put shortly:
as §1

Experiment [5] has as its target EIF3H (UniProt O15372). The method, boiled down: as §1
The target of experiment [6] is T3, FAM105A (UniProt Q9NUU6).
T3 sequence (whole entry): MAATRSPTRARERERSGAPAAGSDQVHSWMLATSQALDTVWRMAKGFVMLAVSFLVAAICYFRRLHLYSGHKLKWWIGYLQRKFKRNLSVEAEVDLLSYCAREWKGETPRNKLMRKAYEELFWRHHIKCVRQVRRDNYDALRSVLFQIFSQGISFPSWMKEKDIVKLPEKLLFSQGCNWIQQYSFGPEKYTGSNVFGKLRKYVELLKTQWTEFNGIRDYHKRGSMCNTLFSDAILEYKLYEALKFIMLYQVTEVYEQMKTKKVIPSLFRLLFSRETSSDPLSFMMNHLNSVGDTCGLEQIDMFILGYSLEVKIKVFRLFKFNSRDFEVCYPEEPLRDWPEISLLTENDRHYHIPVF
The method, boiled down: as §1

The target in experiment [7] is OTUB1 (UniProt Q96FW1). The method, boiled down: as §1
Sequence of OTUB1 (Q96FW1 whole entry): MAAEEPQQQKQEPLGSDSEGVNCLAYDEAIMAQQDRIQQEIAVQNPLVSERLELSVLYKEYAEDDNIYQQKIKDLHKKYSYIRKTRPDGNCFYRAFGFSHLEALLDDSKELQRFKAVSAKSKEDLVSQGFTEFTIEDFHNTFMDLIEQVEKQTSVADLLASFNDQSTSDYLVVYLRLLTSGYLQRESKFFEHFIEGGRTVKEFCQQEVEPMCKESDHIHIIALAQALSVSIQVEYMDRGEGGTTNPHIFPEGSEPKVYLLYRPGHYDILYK
For experiment [8], the target named is T4, OTUD4 (UniProt Q01804).
T4 sequence (whole entry): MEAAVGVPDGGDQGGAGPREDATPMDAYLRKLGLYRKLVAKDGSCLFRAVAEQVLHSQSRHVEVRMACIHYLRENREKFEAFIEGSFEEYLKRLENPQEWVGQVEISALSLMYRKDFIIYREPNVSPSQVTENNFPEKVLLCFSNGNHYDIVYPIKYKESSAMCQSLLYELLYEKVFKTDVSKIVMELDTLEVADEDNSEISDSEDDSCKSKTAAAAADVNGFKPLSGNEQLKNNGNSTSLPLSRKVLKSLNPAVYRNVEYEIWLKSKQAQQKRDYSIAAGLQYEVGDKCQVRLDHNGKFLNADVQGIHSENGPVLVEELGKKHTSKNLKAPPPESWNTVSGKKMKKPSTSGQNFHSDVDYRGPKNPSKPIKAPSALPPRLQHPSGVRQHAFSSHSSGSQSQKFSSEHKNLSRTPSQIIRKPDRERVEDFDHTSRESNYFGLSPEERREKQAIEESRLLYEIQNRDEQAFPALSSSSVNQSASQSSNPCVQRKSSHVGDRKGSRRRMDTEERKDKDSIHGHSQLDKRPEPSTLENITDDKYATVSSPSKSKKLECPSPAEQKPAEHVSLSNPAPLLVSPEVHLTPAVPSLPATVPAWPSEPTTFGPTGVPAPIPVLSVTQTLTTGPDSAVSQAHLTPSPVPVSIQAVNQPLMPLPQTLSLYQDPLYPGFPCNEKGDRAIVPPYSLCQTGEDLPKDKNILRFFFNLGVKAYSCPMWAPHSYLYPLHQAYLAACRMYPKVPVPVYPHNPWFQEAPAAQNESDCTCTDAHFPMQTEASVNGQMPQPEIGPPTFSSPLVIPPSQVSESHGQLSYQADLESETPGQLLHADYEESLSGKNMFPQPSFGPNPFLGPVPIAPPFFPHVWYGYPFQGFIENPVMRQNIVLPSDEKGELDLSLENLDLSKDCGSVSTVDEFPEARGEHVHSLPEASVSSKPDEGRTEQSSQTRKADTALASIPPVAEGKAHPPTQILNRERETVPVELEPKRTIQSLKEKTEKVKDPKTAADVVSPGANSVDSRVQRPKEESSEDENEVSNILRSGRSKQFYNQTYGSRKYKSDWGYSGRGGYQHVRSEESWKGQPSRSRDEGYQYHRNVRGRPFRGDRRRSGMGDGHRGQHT
The method, boiled down: as §1

For experiment [9], the target named is T5, OTUD5 (UniProt Q96G74).
T5 sequence (whole entry): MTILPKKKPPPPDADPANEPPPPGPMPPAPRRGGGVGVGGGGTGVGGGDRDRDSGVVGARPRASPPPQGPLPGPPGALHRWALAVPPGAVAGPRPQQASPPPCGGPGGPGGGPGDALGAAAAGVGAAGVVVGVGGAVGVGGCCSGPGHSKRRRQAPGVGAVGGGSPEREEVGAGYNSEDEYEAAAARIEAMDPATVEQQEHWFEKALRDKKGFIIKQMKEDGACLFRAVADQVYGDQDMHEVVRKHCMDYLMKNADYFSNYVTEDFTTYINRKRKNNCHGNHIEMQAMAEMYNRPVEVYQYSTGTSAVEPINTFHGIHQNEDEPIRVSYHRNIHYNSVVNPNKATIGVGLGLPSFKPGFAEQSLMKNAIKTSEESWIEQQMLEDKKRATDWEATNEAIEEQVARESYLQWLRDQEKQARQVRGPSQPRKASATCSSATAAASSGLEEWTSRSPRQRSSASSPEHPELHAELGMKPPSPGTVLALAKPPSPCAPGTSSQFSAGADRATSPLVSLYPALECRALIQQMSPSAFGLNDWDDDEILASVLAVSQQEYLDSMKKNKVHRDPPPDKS
The method, boiled down: as §1

Unmarked numbers belong to inactive results.

Sequence of EIF3H (O15372 whole entry): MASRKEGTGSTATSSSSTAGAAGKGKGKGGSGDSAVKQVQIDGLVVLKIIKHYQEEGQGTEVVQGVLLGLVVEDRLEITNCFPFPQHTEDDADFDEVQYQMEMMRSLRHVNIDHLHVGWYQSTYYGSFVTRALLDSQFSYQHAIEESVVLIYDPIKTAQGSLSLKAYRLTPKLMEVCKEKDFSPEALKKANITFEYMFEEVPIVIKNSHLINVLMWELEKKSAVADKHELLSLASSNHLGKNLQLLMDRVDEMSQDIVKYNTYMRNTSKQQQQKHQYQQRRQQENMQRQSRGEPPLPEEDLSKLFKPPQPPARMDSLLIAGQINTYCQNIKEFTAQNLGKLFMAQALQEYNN
Sequence of ATXN3 (P54252 whole entry): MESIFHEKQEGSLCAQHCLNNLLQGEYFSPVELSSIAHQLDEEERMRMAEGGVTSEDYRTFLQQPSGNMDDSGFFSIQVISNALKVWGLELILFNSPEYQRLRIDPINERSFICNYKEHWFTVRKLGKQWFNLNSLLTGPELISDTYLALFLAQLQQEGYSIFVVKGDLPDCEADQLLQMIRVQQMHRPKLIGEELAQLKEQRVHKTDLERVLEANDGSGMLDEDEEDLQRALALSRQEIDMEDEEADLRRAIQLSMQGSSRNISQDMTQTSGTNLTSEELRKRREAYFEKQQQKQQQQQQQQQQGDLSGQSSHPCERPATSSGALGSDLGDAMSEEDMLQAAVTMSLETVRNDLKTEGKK
Sequence of EIF3F (O00303 whole entry): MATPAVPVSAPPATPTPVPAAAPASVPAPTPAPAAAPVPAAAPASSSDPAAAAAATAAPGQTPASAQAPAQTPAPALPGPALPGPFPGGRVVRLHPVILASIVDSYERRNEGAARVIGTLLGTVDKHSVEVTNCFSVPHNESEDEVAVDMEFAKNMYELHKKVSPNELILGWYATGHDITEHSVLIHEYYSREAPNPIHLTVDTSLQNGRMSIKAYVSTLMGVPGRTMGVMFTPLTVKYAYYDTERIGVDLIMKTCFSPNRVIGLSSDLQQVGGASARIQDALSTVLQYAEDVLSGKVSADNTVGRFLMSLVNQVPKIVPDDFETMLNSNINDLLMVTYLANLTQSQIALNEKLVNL

As for `Cc1cccc(C(CNC(=O)CCl)N2CCOCC2)c1.Cl` (configuration not stated), the “log2 ratio of Biotin-Ahx-Ub-VS probe labelling” value (shortened to “log2 ratio”) in experiment [1] is -0.0491; in experiment [2] it was 0.0164; in [3], -0.497; in experiment [4], 0.0302; in [5], 0.267; in experiment [6], -0.778. Moreover, the “log2 ratio” value in experiment [7] is -0.156; in [8], -0.199; in experiment [9], -0.241.
With `O=C(CCl)NC(Cn1ccccc1=O)c1ccccc1` (configuration not stated), the “log2 ratio” value in [1] was 0.152; in [2] it was -0.00539; in experiment [3] it was -1.18 (active); in experiment [4], 0.0892; in experiment [5], -0.0521; in experiment [6], 0.0796. Moreover, the “log2 ratio” value was -0.3 in experiment [7], -0.122 in experiment [8] and -0.104 in [9].
With `Cc1ccc(C)c(Oc2ccc(CNC(=O)CCl)cn2)c1.Cl`, the “log2 ratio” value in experiment [1] is -0.222; in experiment [2], -0.48; in [3] it was -3.94 (active); in experiment [4], -0.169; in experiment [5], 0.199; in experiment [6], -0.149. Also, the “log2 ratio” value in experiment [7] is 0.0499; in [8], -0.382; in experiment [9], -0.697.
For `Cl.Cn1ncc2c1CC(NC(=O)CCl)CC2` (configuration not stated), the “log2 ratio” value in experiment [1] was 0.027; in experiment [2], -0.0274; in [3], -1.1 (active); in [4], -0.121; in experiment [5], -0.266; in [6] it was 0.307. The figures for the “log2 ratio” value in experiment [7], in experiment [8] and in experiment [9] were -0.112, -0.464 and 0.000518, respectively.
In the case of `O=C(CCl)N1CCc2[nH]c3ccccc3c2C1`, the “log2 ratio” value in experiment [1] is -0.37; in experiment [2] it was -0.343; in experiment [3], -0.875; in experiment [4] it was -0.00281; in experiment [5], 0.231; in experiment [6], 0.0311. Besides, the figures for the “log2 ratio” value in [7], in experiment [8] and in [9] were -0.167, -0.657 and -1.55 (active), respectively.
As to `Cc1nc(CN2CCN(C(=O)CCl)CC2)cs1`, the “log2 ratio” value in experiment [1] is 0.271; in experiment [2], -0.309; in [3] it was -0.469; in experiment [4], -0.26; in experiment [5], 0.0747; in experiment [6], 0.151. The “log2 ratio” value in experiment [7] is 0.0298; in [8] it was -0.0355; in experiment [9], -0.265.
For the compound `O=C(CCl)NCc1ccc(N2CCOCC2)nc1`, the “log2 ratio” value in experiment [1] is 0.174; in [2], -0.193; in experiment [3], -2.61 (active); in experiment [4], -0.156; in [5] it was 0.183; in experiment [6] it was 0.479. The “log2 ratio” value is 0.0139 in experiment [7], -0.539 in experiment [8] and -0.385 in experiment [9].
For the compound `CCCn1nccc1NC(=O)CCl`, the “log2 ratio” value in [1] was 0.12; in [2], -0.199; in experiment [3], -3.06 (active); in [4] it was -0.613; in [5] it was 0.123; in experiment [6], 0.145. In addition, the “log2 ratio” value in experiment [7] is -0.396; in [8], 0.00925; in experiment [9], -0.138.

(Values after the supplement of paper PMC11732987, “Enantioselective OTUD7B fragment discovery through chemoproteomics screening and high-throughput optimisation” (Communications Chemistry, 2025).)
